Rows were chosen to be rich in hits. Some 10% of all compounds tested hit in one or more screens of this group.
JMJD2A Tudor inh – JMJD2A Tudor domain (human) inhibition | Potency, µM (series often up to 114 µM), for inactives: at the highest dose activity change, negative = inhibition, most hits filed as inhibitors | 4.4% of 390,000 active | AlphaScreen JMJD2A-Tudor / H3K4me3 peptide binding | O75164 | AID 504339; also: potency is read from the fitted curve at half-maximal effect; % is scaled to controls: 0 for no effect and ±100 for the full control effect; nearly all actives have a fitted effect of over 50% in size
Target sequence (O75164 whole entry, looked up, the tested form may be a part): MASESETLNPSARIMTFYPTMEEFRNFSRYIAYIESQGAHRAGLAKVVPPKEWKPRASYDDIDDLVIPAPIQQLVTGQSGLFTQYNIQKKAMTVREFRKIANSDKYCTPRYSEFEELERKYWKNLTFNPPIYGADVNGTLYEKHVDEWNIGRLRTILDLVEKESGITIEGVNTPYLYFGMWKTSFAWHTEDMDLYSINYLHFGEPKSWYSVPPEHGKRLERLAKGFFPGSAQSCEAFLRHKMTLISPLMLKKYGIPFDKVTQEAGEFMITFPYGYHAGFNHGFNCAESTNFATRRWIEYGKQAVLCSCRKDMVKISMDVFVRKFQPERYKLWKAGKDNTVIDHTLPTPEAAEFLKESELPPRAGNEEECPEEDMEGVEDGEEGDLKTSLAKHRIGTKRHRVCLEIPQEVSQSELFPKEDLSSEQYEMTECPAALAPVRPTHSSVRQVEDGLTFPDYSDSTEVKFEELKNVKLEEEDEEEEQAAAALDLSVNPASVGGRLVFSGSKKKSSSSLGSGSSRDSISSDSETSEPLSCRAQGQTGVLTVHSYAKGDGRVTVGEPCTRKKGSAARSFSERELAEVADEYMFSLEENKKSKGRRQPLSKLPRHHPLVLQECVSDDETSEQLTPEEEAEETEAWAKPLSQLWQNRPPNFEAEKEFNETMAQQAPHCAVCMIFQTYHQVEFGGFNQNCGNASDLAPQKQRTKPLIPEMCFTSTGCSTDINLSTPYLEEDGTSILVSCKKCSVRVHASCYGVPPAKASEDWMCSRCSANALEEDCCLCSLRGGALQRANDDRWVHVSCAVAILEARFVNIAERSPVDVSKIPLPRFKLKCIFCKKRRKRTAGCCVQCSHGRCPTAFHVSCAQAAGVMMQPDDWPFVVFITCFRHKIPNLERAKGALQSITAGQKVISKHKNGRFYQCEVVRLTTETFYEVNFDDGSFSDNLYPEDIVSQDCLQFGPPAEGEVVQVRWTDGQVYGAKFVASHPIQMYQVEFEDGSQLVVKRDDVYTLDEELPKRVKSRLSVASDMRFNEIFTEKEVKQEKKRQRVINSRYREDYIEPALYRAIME
CtBP-E1A blk – CtBP/E1A binding inhibition. AlphaScreen GST-E1A/His-CtBP binding, 1536-well; active compounds read low. activity change, % (concentration not given with the values). 0.49% of 340,000 active. AID 651724; in the data active = activity change below about -65%; inconclusive = mostly about -30% to -63%; also: % is scaled to controls: 0 for no effect and ±100 for the full control effect
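GST-E1A and His-tagged CtBP (125 nM each as 5X stock) were preincubated with pin-transferred compound for 2 h at 37 °C in the dark, then glutathione donor and nickel acceptor beads were added for 1 h before AlphaScreen reading.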
Six1-Eya2 inh – blocks human Six1 binding to Eya2; 0.56% of 360,000 active; AID 651725; activity change, % (no concentration beside the values); AlphaScreen GST-Six1/His-Eya2 binding, biochemical; active compounds read low; Q15475+O00167; in the data active = activity change below about -65%; inconclusive = mostly about -30% to -63%; also: % is scaled to controls: 0 for no effect and ±100 for the full control effect
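Homogeneous AlphaScreen proximity assay pairing GST-Six1 with His-tagged Eya2 (added as 5X mix: 250 nM and 500 nM) in 50 mM Tris pH 8.0, 300 mM NaCl, 1 mM TCEP. Glutathione donor and nickel acceptor beads; 1 h, 37 °C, dark.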
G9a inh – inhibitors of human histone lysine methyltransferase G9a; Potency, µM (highest dose often 102 µM), inactives show top-dose activity, negative = inhibition, most hits filed as inhibitors; G9a H3K9 monomethylation, AlphaScreen, 2 h; Q96KQ7; AID 504332; 8.8% of 350,000 active; also: potency is read from the fitted curve at half-maximal effect; % is scaled to controls: 0 for no effect and ±100 for the full control effect; nearly all actives have a fitted effect of over 75% in size
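G9a (20 nM) preincubated 15 min RT with compounds, then 500 nM biotinylated H3K9 peptide and 20 uM SAM added; 2 h RT reaction. Monomethyl-H3K9 product detected by AlphaScreen with anti-H3K9me1 antibody, streptavidin donor and anti-rabbit IgG acceptor beads.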
HP1b binding inh – blocks HP1-beta chromodomain binding to methylated histone tails. P83916. AlphaScreen HP1-beta / biotin-H3K9me3 peptide binding. Potency, µM (series often up to 114 µM), for the others: top-dose activity change, negative = inhibition, actives largely listed as inhibitors. 0.56% of 390,000 active; also: potency is read from the fitted curve at half-maximal effect; nearly all actives have a fitted effect of over 70% in size
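HP1-beta protein (50 nM final) preincubated 30 min at room temperature with biotinylated H3(1-18)K9me3 peptide (50 nM) in PBS pH 7.4, 0.01% Tween-20, then compound added for 30 min. AlphaScreen streptavidin donor/nickel chelate acceptor beads (10 ug/mL final), 30 min dark, luminescence read.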
BAZ2B block – blocks human BAZ2B | 4.4% of 360,000 active | Q9UIF8 | AlphaScreen BAZ2B-H3K14Ac peptide displacement | AID 504333 | Potency, µM (titrated, usually from 114 µM), for the others: at the highest dose activity change, negative = inhibition, most hits filed as inhibitors; also: potency is read from the fitted curve at half-maximal effect; % is scaled to controls: 0 for no effect and ±100 for the full control effect; nearly all actives have a fitted effect of over 60% in size
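In this displacement format the biotinylated H3(5-23) peptide acetylated at Lys14 serves as ligand at 50 nM, with BAZ2B at 50 nM in PBS pH 7.4 containing 0.01% Tween-20. Donor and acceptor beads are 10 ug/mL final.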
The depositor's hits bear a star; [ ] = another dose, or the depositor's remark. Unless noted, calls follow the shape of the dose curve; as a rule, active = well fitted inhibition curve with a large enough effect; inconclusive = small, poorly fitted or top-dose-only effect; inactive = no such curve, though single readings can be large or run the other way.

For Cc1cccn2c(=O)c(C=O)c(Nc3ccccc3)nc12 the results were JMJD2A Tudor inh -14%, CtBP-E1A blk 7, Six1-Eya2 inh -8, G9a inh 45µM*, HP1b binding inh 23% and BAZ2B block -17%.
Screening Cc1nnc(SCc2nc3sc(C(=O)O)c(C)c3c(=O)[nH]2)s1 returned JMJD2A Tudor inh 32µM*, CtBP-E1A blk -6, Six1-Eya2 inh 4, HP1b binding inh 3% and BAZ2B block -38%.
CC(=O)Nc1sc2c(c1C#N)CCN(Cc1ccccc1)C2 was read as JMJD2A Tudor inh -24%, CtBP-E1A blk 1, Six1-Eya2 inh 3, HP1b binding inh 38% and BAZ2B block -7%.
`CCn1ccc2cc(S(=O)(=O)N3CCC(C(=O)NCCc4ccc(C)cc4)CC3)ccc21` gave JMJD2A Tudor inh -17%, G9a inh 2%[59 µM], HP1b binding inh 21%[57 µM] and BAZ2B block -15%.
Screening Cc1ccc(/C=N/Nc2ccnc3cc(Cl)ccc23)c(C)c1 returned JMJD2A Tudor inh 22µM*, CtBP-E1A blk 4, Six1-Eya2 inh -1, G9a inh inconclusive, HP1b binding inh -1% and BAZ2B block inconclusive.
COc1cc(OC)c(OC)cc1CNCc1ccco1 was read as JMJD2A Tudor inh 2.8µM*, CtBP-E1A blk -11, Six1-Eya2 inh 0, G9a inh 28µM*, HP1b binding inh inconclusive and BAZ2B block inconclusive.
COC(=O)N/N=C(\C)c1ccc(OC(F)F)cc1 was read as JMJD2A Tudor inh -3%[57.1 µM], CtBP-E1A blk 9, Six1-Eya2 inh 3, G9a inh -12%, HP1b binding inh 30% and BAZ2B block -8%.
Cc1cc2c(c(C)c1Cl)C(c1ccc3c(c1)OCO3)CC(O)(c1ccccc1)O2 (stereo unspecified) was read as JMJD2A Tudor inh -35% and HP1b binding inh 18%.
For CCc1ccc(NC(=O)CSc2nc(=O)n(Cc3ccco3)c3c2CCC3)cc1 the results were JMJD2A Tudor inh -8%, G9a inh -7%[59 µM], HP1b binding inh 13% and BAZ2B block -18%.
Screening CN(C)c1ccc(/C=N/NC(=O)C(O)(c2ccccc2)c2ccccc2)o1 returned JMJD2A Tudor inh inconclusive, CtBP-E1A blk -3, Six1-Eya2 inh -1, G9a inh 7.9µM*, HP1b binding inh 0% and BAZ2B block -26%.
For COc1cc(/C=C2\C(=N)N3N=C(S(C)(=O)=O)SC3=NC2=O)ccc1OC(=O)c1ccco1 the results were JMJD2A Tudor inh inconclusive, Six1-Eya2 inh -14, G9a inh 45µM*, HP1b binding inh -12%[57 µM] and BAZ2B block 50µM*.
`Cc1ccc(NC(=O)CSC2=C(C#N)C(c3ccc4c(c3)OCO4)C3=C(CCCC3=O)N2)c(C)c1` (stereo unspecified) gave JMJD2A Tudor inh -26%, CtBP-E1A blk 3, Six1-Eya2 inh -4, G9a inh 50µM*, HP1b binding inh 30% and BAZ2B block -34%.
CC1CCN(C(=O)c2ccc3c(c2NCCO)C(=O)c2ccccc2C3=O)CC1 was read as JMJD2A Tudor inh 45µM*, CtBP-E1A blk inconclusive, Six1-Eya2 inh inconclusive, G9a inh inconclusive, HP1b binding inh inconclusive and BAZ2B block 32µM*.
CCc1ccccc1N(C)C(=O)c1cc2c(Cl)nc3ccc(C)cc3c2s1 was read as JMJD2A Tudor inh 7%, G9a inh 16%[59 µM], HP1b binding inh 70% and BAZ2B block 6%.
N#Cc1c(NC(=S)NC(=O)c2ccccc2)sc2c1CCC2 was read as JMJD2A Tudor inh 45µM*, CtBP-E1A blk -8, Six1-Eya2 inh -12, G9a inh 2.8µM*, HP1b binding inh -3% and BAZ2B block -31%.
For CCCN(CCC)CCNC(=O)Cn1ncc2c([nH]c3ccc(C)cc32)c1=O the results were JMJD2A Tudor inh 1%, G9a inh -1%[59 µM], HP1b binding inh 45% and BAZ2B block 11%[57.1 µM].
Screening COc1ccc(-n2c(Cn3nnc4ccccc43)n[nH]c2=S)cc1 returned JMJD2A Tudor inh 18µM*, CtBP-E1A blk 18, Six1-Eya2 inh 4, G9a inh 8.9µM*, HP1b binding inh 34% and BAZ2B block 1%.
Screening Cc1ccc(OCC(O)CN2CCOCC2)c(C)c1 (stereo unspecified) returned JMJD2A Tudor inh 89µM*, Six1-Eya2 inh 2, G9a inh 89µM*, HP1b binding inh 1% and BAZ2B block -36%.
O=C(Nc1cccc(C(=O)N2CCOCC2)c1)c1ncn[nH]1 was read as JMJD2A Tudor inh 28µM*, CtBP-E1A blk 4, Six1-Eya2 inh inconclusive, G9a inh -43%[59 µM], HP1b binding inh 8% and BAZ2B block 20µM*.
`Cc1ccc(C2CC(=O)NC(SCc3ccccc3)=C2C#N)cc1` (stereo unspecified) gave JMJD2A Tudor inh 89µM*, CtBP-E1A blk 0, Six1-Eya2 inh 14, G9a inh -10%[59 µM], HP1b binding inh -10% and BAZ2B block -12%.
`COC(=O)/C=C1\C(=O)N(c2nc3ccccc3s2)C(=S)N1c1ccc(F)cc1` gave JMJD2A Tudor inh -12%, CtBP-E1A blk -11, Six1-Eya2 inh 0, G9a inh 71µM*, HP1b binding inh 15% and BAZ2B block 8%.
`CCS(=O)(=O)N1CCc2cc(C(=O)NC(C)c3ccccc3)ccc21` (stereo unspecified) gave JMJD2A Tudor inh -25%, G9a inh -50%[59 µM], HP1b binding inh 23% and BAZ2B block -31%.
`CCOc1ccc(NC(=O)Cn2nnc(C(=O)NCc3ccc4c(c3)OCO4)c2N)cc1` gave JMJD2A Tudor inh -21%, CtBP-E1A blk 1, Six1-Eya2 inh 1, G9a inh 2%, HP1b binding inh 42% and BAZ2B block -9%.
For COc1ccc(CC(Cc2ccc(OC)c(OC)c2)NC=O)cc1OC the results were CtBP-E1A blk 4 and Six1-Eya2 inh 2.
Cc1cccc(-n2c(N)cc(=O)[nH]c2=S)c1C was read as JMJD2A Tudor inh 13%[11.4 µM], CtBP-E1A blk 0, Six1-Eya2 inh 0, G9a inh -5%[59 µM], HP1b binding inh -4% and BAZ2B block 9%.
For CCOc1ccccc1C(=O)NCc1ccc2c(c1)OCO2 the results were JMJD2A Tudor inh 13%, CtBP-E1A blk -1, Six1-Eya2 inh -1, G9a inh 9%[12.7 µM], HP1b binding inh 40% and BAZ2B block -4%.
For COc1ccc(C(C)=O)cc1Cn1c(C)c(C(=O)NCc2ccc(C(F)(F)F)cc2)sc1=O the results were CtBP-E1A blk 0 and Six1-Eya2 inh -4.
CCn1c(C(=O)N2CCC(C(=O)NCCc3ccc(OC)cc3OC)CC2)cc2sccc21 was read as JMJD2A Tudor inh -17%, G9a inh -27%[59 µM], HP1b binding inh 7% and BAZ2B block -16%.

Bioassay records (PubChem)
